Here are results for 25 molecules from PubChem BioAssay (NCATS).

Test [1] concerns the target Cytochrome P450 1A2 (Homo sapiens) (UniProt P05177). Briefly: p450-cyp1a2 (AID 410; calls by dose curve; further: potency means the concentration at half of the fitted maximal effect). The gist of the method: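 Inhibition was calculated relative to 57 uM furafylline (full inhibition). The reaction used human CYP1A2 at 20nM with Luciferin-ME at its Km, 100uM, driven by an NADPH-regenerating system for 60 min at room temperature.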
The target of test [2] is Mitogen-activated protein kinase 10 (Mus musculus) (UniProt Q61831). Briefly: JNK3 AlphaScreen Assay (AID 530; active means well fitted curve in either direction with a large enough effect, not every such curve was filed as active;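 further: kinase came from lysate of stimulated human HepG2 cells; signal reports phosphorylation of biotinylated GST-cJun 1-79 at Ser73 with 10 µM ATP; series mostly up to about 57 µM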). Put shortly:
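qHTS format: compounds tested as titrations against IL-1beta/TNF-alpha-activated HepG2 lysate JNK3 with biotin-GST-cJun substrate and 10 uM ATP at room temperature. Loss of anti-phospho-cJun AlphaScreen signal indicates inhibition.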
In general terms: Bead proximity is the source of the signal in Alpha formats.

Test [3] addresses Cytochrome P450 3A4 (Homo sapiens) (UniProt P08684). Briefly: qHTS Assay for Inhibitors and Substrates of Cytochrome P450 3A4 (AID 884). Further: nearly all actives have a fitted effect of over 50% in size. Further: potency means the concentration at half of the fitted maximal effect. Put shortly:
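20 nM human CYP3A4 with 25 uM Luciferin-PPXE (at KM) in 200 mM KPO4, preincubated 10 min with compound; NADPH regeneration started a 60 min RT reaction. Luciferin detected by luminescence, normalized to 57 uM ketoconazole as full inhibition.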

The target is the same in test [4]. Briefly: qHTS Assay for Activators of Cytochrome P450 3A4 (AID 885). Further: nearly all actives have a fitted effect of over 65% in size. Put shortly:
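20nM CYP3A4 + 25uM Luciferin-PPXE (=KM), 200mM KPO4; cpd 10 min RT; NADPH regen, 60 min RT; stop w/ detection buffer, 20 min; luminescence. Normalized to 57 uM ketoconazole.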

The target in test [5] is Cytochrome P450 2D6 (Homo sapiens) (UniProt P10635). Briefly: qHTS Assay for Inhibitors and Substrates of Cytochrome P450 2D6 (AID 891). Further: potency means the concentration at half of the fitted maximal effect; nearly all actives have a fitted effect of over 60% in size. Put shortly:
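Human CYP2D6 (5 nM) with 30 uM Luciferin-ME EGE (at Km) in 100 mM KPO4, compound preincubated 10 min, then NADPH regeneration system for 60 min at room temperature. Luciferin read by luminescence; normalized to 1.43 uM quinidine.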
A general note: qHTS replaces the single test concentration by a dilution series.

For test [6], the target named is Cytochrome P450 2C19 (Homo sapiens) (UniProt P33261). Briefly: qHTS Assay for Inhibitors and Substrates of Cytochrome P450 2C19 (AID 899). Further: potency means the concentration at half of the fitted maximal effect; nearly all actives have a fitted effect of over 60% in size. The gist of the method: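 Luminescent read-out of luciferin formed from Luciferin-H EGE (10uM, equal to KM). Enzyme 5nM in 50mM KPO4; compound added, 10 min at 37C, then NADPH regenerating system for 60 min at 37C. Full inhibition defined by 57uM ketoconazole.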

Test [7] concerns the target Cytochrome P450 2C9 (Homo sapiens) (UniProt P11712). Briefly: qHTS Assay for Inhibitors and Substrates of Cytochrome P450 2C9 (AID 883). Further: potency means the concentration at half of the fitted maximal effect; nearly all actives have a fitted effect of over 60% in size. The gist of the method: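 10nM CYP2C9 + 100uM Luciferin-H (=KM), 25mM KPO4; cpd 10 min 37C; NADPH regen, 60 min 37C; stop/detect with P450 Glo-Buffer 20 min; luminescence. Norm. to 57uM sulphaphenazole as full inhibition.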
Test [8] concerns the target 3',5'-cyclic-AMP phosphodiesterase 4B (Homo sapiens) (UniProt Q07343). Briefly: qHTS Assay for Inhibitors of PDE-IV (AID 607; active means well fitted activation curve with a large enough effect in the main read-out, with a control signal flat, not every such curve was filed as active). Put shortly:
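ACTOne HEK293 cells carry a modified cAMP-gated CNG channel and express endogenous PDE4; plated 1000 cells/well, compounds up to 22.9 uM final. Membrane-potential dye fluorescence (ex 535/em 590) was read; parental cells received 10 uM forskolin + 100 uM RO 20-1724.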

Records with an inconclusive call do not appear. The source made the active and inactive calls. Unless noted, the call rests on the fitted dose curve; in most records, active means well fitted curve in the direction sought with a large enough effect; inconclusive means small, poorly fitted or top-dose-only effect, or another doubt; inactive means no such curve, though single readings can be large; an effect the other way counts as inactive or inconclusive.

Chain of Cytochrome P450 2C19 (Homo sapiens) (P33261 whole entry, looked up): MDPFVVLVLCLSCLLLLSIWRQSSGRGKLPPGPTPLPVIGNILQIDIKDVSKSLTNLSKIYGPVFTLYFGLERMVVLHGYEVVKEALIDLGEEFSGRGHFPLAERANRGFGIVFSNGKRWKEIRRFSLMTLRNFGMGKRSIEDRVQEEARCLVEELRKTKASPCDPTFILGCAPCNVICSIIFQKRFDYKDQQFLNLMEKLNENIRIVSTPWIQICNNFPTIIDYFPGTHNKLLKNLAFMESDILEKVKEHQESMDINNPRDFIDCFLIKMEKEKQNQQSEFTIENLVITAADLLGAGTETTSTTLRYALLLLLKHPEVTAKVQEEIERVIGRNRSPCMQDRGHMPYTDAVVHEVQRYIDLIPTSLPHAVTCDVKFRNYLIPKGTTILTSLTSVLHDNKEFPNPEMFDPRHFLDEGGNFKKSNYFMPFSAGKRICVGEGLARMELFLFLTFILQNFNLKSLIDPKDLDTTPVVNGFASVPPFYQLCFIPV
Chain of Cytochrome P450 2C9 (Homo sapiens) (P11712 whole entry, looked up): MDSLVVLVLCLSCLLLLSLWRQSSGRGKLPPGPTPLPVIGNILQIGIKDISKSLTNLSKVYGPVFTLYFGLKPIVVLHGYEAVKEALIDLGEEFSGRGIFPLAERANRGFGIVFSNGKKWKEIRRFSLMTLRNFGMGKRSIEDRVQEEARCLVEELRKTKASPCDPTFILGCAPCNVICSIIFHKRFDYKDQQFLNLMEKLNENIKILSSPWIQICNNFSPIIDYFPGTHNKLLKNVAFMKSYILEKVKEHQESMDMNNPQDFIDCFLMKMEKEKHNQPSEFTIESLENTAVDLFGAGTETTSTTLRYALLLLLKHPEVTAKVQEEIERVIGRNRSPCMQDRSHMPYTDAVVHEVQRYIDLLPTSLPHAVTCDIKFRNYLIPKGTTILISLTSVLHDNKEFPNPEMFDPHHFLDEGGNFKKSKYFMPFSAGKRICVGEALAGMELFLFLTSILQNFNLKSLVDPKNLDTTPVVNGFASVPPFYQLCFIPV
Chain of Cytochrome P450 3A4 (Homo sapiens) (P08684 whole entry, looked up): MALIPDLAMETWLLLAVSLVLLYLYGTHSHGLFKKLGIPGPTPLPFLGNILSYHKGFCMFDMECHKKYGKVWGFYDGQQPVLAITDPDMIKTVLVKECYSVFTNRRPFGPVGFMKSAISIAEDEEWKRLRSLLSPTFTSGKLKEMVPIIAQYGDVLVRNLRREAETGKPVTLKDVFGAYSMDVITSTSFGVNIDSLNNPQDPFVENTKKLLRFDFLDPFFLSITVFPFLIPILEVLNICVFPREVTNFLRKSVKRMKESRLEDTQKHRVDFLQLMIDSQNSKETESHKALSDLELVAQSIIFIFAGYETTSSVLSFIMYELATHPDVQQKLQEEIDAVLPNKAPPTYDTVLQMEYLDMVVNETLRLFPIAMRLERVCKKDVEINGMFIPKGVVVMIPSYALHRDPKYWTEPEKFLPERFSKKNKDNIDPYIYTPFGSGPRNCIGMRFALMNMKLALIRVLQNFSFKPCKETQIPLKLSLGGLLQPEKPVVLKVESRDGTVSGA
Chain of Cytochrome P450 1A2 (Homo sapiens) (P05177 whole entry, looked up): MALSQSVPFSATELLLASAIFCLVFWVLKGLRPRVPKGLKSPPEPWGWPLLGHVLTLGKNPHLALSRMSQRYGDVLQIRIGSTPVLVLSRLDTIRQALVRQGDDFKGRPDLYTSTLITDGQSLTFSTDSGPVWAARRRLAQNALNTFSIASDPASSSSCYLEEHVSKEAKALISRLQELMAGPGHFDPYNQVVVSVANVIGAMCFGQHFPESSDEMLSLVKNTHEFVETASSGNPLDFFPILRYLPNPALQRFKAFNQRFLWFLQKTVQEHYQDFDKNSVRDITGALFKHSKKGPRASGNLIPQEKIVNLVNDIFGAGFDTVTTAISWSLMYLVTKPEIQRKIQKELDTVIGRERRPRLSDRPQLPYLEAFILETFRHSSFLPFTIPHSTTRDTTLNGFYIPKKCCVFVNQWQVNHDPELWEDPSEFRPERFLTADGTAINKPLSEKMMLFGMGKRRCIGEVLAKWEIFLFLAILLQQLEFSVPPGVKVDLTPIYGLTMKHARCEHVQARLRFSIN
Chain of 3',5'-cyclic-AMP phosphodiesterase 4B (Homo sapiens) (Q07343 whole entry, looked up): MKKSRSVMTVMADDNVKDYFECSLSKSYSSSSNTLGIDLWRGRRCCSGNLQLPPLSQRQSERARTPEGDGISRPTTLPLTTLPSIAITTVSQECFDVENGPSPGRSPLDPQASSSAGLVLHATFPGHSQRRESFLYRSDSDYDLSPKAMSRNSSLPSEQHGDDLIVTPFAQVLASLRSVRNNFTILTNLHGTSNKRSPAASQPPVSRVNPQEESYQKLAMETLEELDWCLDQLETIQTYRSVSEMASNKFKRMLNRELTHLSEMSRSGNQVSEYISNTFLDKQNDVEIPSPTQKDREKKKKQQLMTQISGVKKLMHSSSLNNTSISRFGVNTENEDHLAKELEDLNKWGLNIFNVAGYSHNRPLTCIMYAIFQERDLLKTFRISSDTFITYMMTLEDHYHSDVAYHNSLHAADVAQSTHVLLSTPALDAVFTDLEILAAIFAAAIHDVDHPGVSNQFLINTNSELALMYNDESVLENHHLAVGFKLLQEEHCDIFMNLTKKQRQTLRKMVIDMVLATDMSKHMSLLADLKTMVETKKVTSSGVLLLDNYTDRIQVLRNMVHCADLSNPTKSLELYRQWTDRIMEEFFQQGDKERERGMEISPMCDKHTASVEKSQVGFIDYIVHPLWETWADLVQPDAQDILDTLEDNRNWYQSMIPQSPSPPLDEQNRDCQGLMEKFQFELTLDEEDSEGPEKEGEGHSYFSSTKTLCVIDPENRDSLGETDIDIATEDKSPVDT
Chain of Cytochrome P450 2D6 (Homo sapiens) (P10635 whole entry, looked up): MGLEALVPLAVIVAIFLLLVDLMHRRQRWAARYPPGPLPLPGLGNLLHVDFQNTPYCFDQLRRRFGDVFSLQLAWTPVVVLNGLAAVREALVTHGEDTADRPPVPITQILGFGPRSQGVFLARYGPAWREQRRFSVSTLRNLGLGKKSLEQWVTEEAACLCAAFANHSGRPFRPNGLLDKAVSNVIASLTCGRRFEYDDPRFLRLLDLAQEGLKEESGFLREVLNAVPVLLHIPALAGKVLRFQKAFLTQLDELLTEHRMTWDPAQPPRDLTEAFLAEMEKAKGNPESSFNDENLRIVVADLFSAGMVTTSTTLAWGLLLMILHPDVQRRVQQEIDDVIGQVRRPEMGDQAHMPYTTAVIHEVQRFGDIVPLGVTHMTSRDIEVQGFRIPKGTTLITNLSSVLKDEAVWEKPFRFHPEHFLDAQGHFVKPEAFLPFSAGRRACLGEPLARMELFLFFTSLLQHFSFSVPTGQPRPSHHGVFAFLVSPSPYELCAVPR

Turning to `CCC/C=C(\CCC)C(NP(=O)(c1ccccc1)c1ccccc1)c1ccc(C(F)(F)F)cc1` (configuration not stated), the Potency entry in test [1], in test [2] and in test [3] was “inactive” each time.
`C[C@@H](C(=O)Nc1ccc2ccccc2c1)[C@H]1C[C@]1(C)[C@H](NS(=O)(=O)c1ccc2ccccc2c1)c1ccccc1`: the Potency entry in test [1], in test [2] and in test [4] was “inactive” each time. Further, the Potency was 7.94 µM (active) in test [3], 3.16 µM (active) in test [5] and 0.251 µM (active) in test [6].
Turning to `CCC/C=C(\CCC)C(NP(=O)(c1ccccc1)c1ccccc1)c1ccc(-c2ccccc2)cc1` (configuration not stated), the Potency in test [1] is 2.51 µM (active); in test [3] it was 3.98 µM (active); in test [6], 7.94 µM (active). In addition, the Potency entry in test [2] and in test [4] was “inactive” in each case.
Turning to `CC1(C)C(=O)C(c2ccccc2)=C2CN3C(=O)N(CCc4ccccc4)C(=O)C3(Cc3ccccc3)C=C21` (configuration not stated), the Potency in test [1] was 6.31 µM (active); in test [3] it was 2 µM (active). Further, the Potency entry in test [2] and in test [4] was “inactive” in each case.
Take `COC(=O)[C@@]1(Cc2ccc(OC)cc2)[C@H]2c3cc(C(=O)N4CCCC4)n(CCn4cc([N+](=O)[O-])nc4C)c3C[C@H]2CN1C(=O)c1ccccc1`: the Potency entry in test [1], in test [2] and in test [4] was “inactive” in each case. Moreover, in test [3], the Potency is 3.98 µM (active).
`CCCC[C@@H]1C[C@H]1C(NC(=O)c1ccc(C(F)(F)F)cc1)c1ccc(C(=O)OC)cc1` (some centres not stated): the Potency in test [1] was 15.8 µM (active); in test [3] it was 5.01 µM (active). The Potency entry in test [2] and in test [4] was “inactive” throughout.
Regarding `CCCC[C@@H]1C[C@H]1C(NC(=O)c1ccco1)c1ccc(-c2ccccc2)cc1` (some centres not stated), the Potency is 5.01 µM (active) in test [1] and 3.16 µM (active) in test [7]. Moreover, the Potency result in test [2] and in test [4] was “inactive” in each case.
On to `COC(=O)c1ccc(C(NC(=O)c2ccco2)[C@]2(C)C[C@H]2C2CCCCC2)cc1` (some centres not stated), for which the Potency entry in test [1], in test [2] and in test [4] was “inactive” each time. Besides, the Potency in test [3] was 7.94 µM (active).
With `CCCC[C@@H]1C[C@H]1C(NC(=O)c1ccccc1)c1ccc(Cl)cc1` (some centres not stated), the Potency is 1 µM (active) in test [1], 3.98 µM (active) in test [3] and 0.631 µM (active) in test [6]. Further, the Potency entry in test [2] and in test [4] was “inactive” throughout.
Consider `COC(=O)[C@@]1(Cc2ccc(F)cc2)[C@@H]2[C@@H](CC(=O)[C@H]2CC(=O)C(=O)N2CCCC2)CN1C(=O)c1ccccc1`, for which the Potency entry in test [1], in test [2] and in test [4] was “inactive” in each case. Also, in test [3], the Potency was 1.58 µM (active).
Regarding `CCCCc1c2ccccc2nc2[nH]c3ccccc3c12`, in test [1], the Potency is 0.2 µM (active). Moreover, the Potency result in test [2] and in test [4] was “inactive” in each case.
In the case of `CCC/C=C(\CCC)C(NC(=O)c1ccc(-c2ccccc2)cc1)c1ccc(C(=O)OC)cc1` (configuration not stated), the Potency in test [1] is 0.631 µM (active). Also, the Potency entry in test [2] and in test [4] was “inactive” in each case.
For the molecule `COC(=O)[C@@]1(Cc2ccc(F)cc2)[C@H]2c3cc(C(=O)N4CCCC4)n(Cc4ccc(C)c(F)c4F)c3C[C@H]2CN1C(=O)c1ccccc1`, the Potency entry in test [1], in test [2] and in test [4] was “inactive” in each case. In addition, the Potency in test [3] was 2.51 µM (active).
In the case of `COC(=O)[C@@]1(Cc2ccccc2)[C@H]2c3cc(C(=O)N4CCCC4)n(C)c3C[C@H]2CN1C(=O)c1ccccc1`, the Potency is 25.1 µM (active) in test [1], 3.98 µM (active) in test [3] and 3.98 µM (active) in test [6]. For the same molecule, the Potency result in test [2] and in test [4] was “inactive” throughout.
In the case of `CCCC[C@@H]1C[C@H]1C(NC(=O)c1cccs1)c1ccccc1C(F)(F)F` (some centres not stated), the Potency in test [1] is 6.31 µM (active); in test [3], 3.16 µM (active); in test [6], 0.631 µM (active). In addition, the Potency entry in test [2] and in test [4] was “inactive” throughout.
Regarding `CCCC[C@@H]1C[C@H]1C(NC(=O)c1ccco1)c1ccccc1` (some centres not stated), the Potency in test [1] is 2 µM (active). The Potency entry in test [2] and in test [4] was “inactive” each time.
On to `CCCC/C=C/C(NC(=O)c1cccs1)c1ccccc1` (configuration not stated), for which the Potency in test [1] was 1.58 µM (active); in test [7], 0.316 µM (active); in test [6], 1.58 µM (active). The Potency result in test [2] and in test [4] was “inactive” in each case.
Turning to `CCCC[C@@H]1C[C@H]1C(NC(=O)c1ccccc1)c1ccc(-c2ccccc2)cc1` (some centres not stated), the Potency in test [1] is 0.501 µM (active). The Potency result in test [2] and in test [4] was “inactive” each time.
For `C[C@@H](C(=O)NCc1nc2ccccc2[nH]1)[C@@H]1C[C@@]1(C)[C@@H](NC(=O)OCc1ccccc1)c1ccccc1`, the Potency in test [1] was 12.6 µM (active). Further, the Potency entry in test [2] and in test [4] was “inactive” throughout.
For `CC[C@H]1C2=C3C(CC[C@H]4C(OCc5ccc(F)cc5C(F)(F)F)OC[C@](C)([C@@H]34)N(C(=O)OC(C)(C)C)C2)C(COC(C)=O)C1COC(C)=O` (some centres not stated), the Potency entry in test [1], in test [2] and in test [4] was “inactive” each time.
For `CCCC/C=C/C(NC(=O)c1ccccc1)c1ccccc1` (configuration not stated), the Potency in test [1] was 3.98 µM (active); in test [6], 7.94 µM (active). Further, the Potency entry in test [4] was “inactive”.
Take `CCCC/C=C/C(NC(=O)Oc1cccc(C(F)(F)F)c1)c1ccccc1` (configuration not stated): the Potency in test [1] is 2.51 µM (active). In addition, the Potency result in test [8] and in test [4] was “inactive” throughout.
Take `CCCC[C@@H]1C[C@H]1C(NC(=O)c1ccco1)c1ccc(Cl)cc1` (some centres not stated): the Potency in test [1] is 0.794 µM (active); in test [7], 3.98 µM (active). For the same molecule, the Potency entry in test [3] was “inactive”.
Take `CC(C)c1cccc2cc3c(nc12)-c1cccc(=O)n1C3`: the Potency in test [1] is 0.501 µM (active). Also, the Potency entry in test [2] and in test [4] was “inactive” in each case.
For `COC(=O)[C@@]1(Cc2ccccc2)[C@H]2c3cc(C(=O)N4CCCC4)n(CC4CC4)c3C[C@H]2CN1C(=O)c1ccccc1`, the Potency entry in test [1], in test [8] and in test [4] was “inactive” in each case. Besides, the Potency in test [3] and in test [6] was 3.16 µM (active) in each case.
